Activity calls are given as the source filed them. Rule for the calls: active = hit-call score of the fitted dose curve at least 0.9, where 1 is the maximum; inactive = score below 0.9.

Read-out in the experiment: Macrophage colony-stimulating factor (MCSF), CSF1 (gene 1435)
The experiment can be described thus: BSK_IMphg_MCSF: BioMAP Diversity Plus: IMphg Assay for Macrophage colony-stimulating factor (MCSF) Biomarker Activity (AID 2284293). Particulars: primary human endothelial cells with macrophages. The method, then: BSK_IMphg is a cell-based, multiplexed-readout assay that uses venular endothelial cells and macrophages, a human vascular primary cell, with measurements taken at 24 hours after chemical dosing in a microplate: 96-well plate.BSK_IMphg_MCSF is an assay component measured in the BSK_IMphg assay. It measures M-CSF antibody related to regulation of gene expression using ELISA technology.Data from the assay component BSK_IMphg_MCSF was analyzed at the endpoint, BSK_IMphg_MCSF, in the positive analysis fitting direction relative to DMSO as the negative control and baseline of activity. Using a type of binding reporter, gain or loss-of-signal activity can be used to understand protein changes. To generalize the intended target to other relatable targets, this assay endpoint is annotated to the 'cytokine' intended target family, where the subfamily is 'colony stimulating factor'.
The levels of cell surface (or secreted, indicated by the prefix "s") biomarker endpoints were measured by ELISA. Overt cytotoxicity to cells in confluent adherent cultures (all systems other than the BT system) was assessed by measuring total protein levels using sulforhodamine B (SRB) staining in parallel cultures at the time of biomarker measurements, indicated as SRB endpoints. For proliferation assays for adherent cell types, individual cell types are cultured at sub-confluence and relative cell numbers quantified by SRB staining at time points optimized for each system (48 h: 3C and CASM3C systems; 72 h: BT and HDF3CGF systems; 96 h: SAg system). SRB was performed by staining cells with 0.1% SRB after fixation with 10% TCA and reading wells at 560 nm.Viability and proliferation of PBMC (T cells) was quantified by Alamar Blue reduction for the SAg and BT systems. For PBMC viability (referred to as PBMC Cytotoxicity within the assay endpoint names), cells were plated (75,000/well in a 96-well plate) and then chemical samples added for 1 h before addition of activators, SEB and TSST-1 (20 ng/mL final concentration each). Cells were incubated for 90 h. Then, Alamar Blue (20 uL/well) (Invitrogen, Cat DAL1100) was added for 6 h, and the plates were read with a fluorescence microplate reader at 546/580 nm (excitation/emission). For PBMC proliferation, cells were plated and activated as above but incubated for only 16 h prior to addition of Alamar Blue. Plates were read after 6 h.
Consider `NCC(F)(F)C(F)(F)C(F)(F)C(F)(F)F`, for which the result was inactive. Then `FC(F)C(F)(F)COCC1CO1` (stereo not given), with “inactive”.

`FC(F)(F)C(F)(F)C(F)(F)C(F)(F)C(F)(F)C(F)(F)I`: the result was inactive. Turning to `OC(O)(C(F)C(O)(O)C(F)(F)F)C(F)(F)F`, the outcome was inactive. Then `C[Si](C)(C)C(F)(F)C(F)(F)C(F)(F)F`, with “inactive”; and `O=C(Cl)C(F)(F)C(F)(F)C(F)(F)C(=O)Cl`, with “inactive”.

Regarding `O=S(=O)(O)CCC(F)(F)C(F)(F)C(F)(F)C(F)(F)C(F)(F)C(F)(F)F`, the outcome was inactive.

As for `FC(F)(F)COC(OCC(F)(F)F)OCC(F)(F)F`, the outcome was inactive. Regarding `FC(F)=C(F)C(F)(F)C(F)(F)C(F)(F)C(F)(F)C(F)(F)C(F)(F)F`, the result was inactive. Take `OCCC(F)(F)C(F)(F)C(F)(F)C(F)(F)F`: the outcome was inactive.

These data come from PubChem BioAssay (EPA / NIEHS).
